This note sets out measurements from article PMC7862700, “An all-to-all approach to the identification of sequence-specific readers for epigenetic DNA modifications on cytosine”.

What all share (assay): DAPPL (digital affinity profiling via proximity ligation, sequencing); 10 mM Tris-HCl pH 7.5, 50 mM NaCl, 1 mM DTT, 4% glycerol, room temperature, 30 min; GST-TFs on glutathione beads, 16-mer random dsDNA library, 0.1% formaldehyde crosslink after washing; high values mean tight binding
What all share (conditions): protein: recombinant; tags: N-terminal GST; dsDNA, one strand shown

Experiment [1] addresses T1, FLI1 (Homo sapiens, UniProt Q01543 1-452).
T1 sequence: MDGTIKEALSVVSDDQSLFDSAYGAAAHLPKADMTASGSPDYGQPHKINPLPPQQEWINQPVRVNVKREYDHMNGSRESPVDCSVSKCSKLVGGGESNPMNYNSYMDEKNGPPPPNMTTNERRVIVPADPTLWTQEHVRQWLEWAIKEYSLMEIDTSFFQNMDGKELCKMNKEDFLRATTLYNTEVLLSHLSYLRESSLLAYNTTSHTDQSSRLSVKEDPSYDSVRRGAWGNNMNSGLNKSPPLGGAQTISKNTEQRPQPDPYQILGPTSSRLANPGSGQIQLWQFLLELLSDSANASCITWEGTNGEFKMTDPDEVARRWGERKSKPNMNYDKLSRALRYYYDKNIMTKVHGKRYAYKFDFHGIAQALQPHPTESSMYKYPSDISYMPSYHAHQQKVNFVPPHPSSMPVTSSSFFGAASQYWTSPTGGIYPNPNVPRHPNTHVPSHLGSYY
The method, boiled down: (§1)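 A tag-only sample was pooled with DNA-barcoded human transcription factors that had been expressed in yeast as GST fusions and captured on glutathione beads. The pools were incubated for 30 min at room temperature with 200 nmole of a random double-stranded 16-mer DNA library in Tris/NaCl/DTT/glycerol buffer, then washed, crosslinked with 0.1% formaldehyde, proximity-ligated (BsaI/T4 ligase, 1 h, 37 °C), PCR-amplified and sequenced on an Illumina NextSeq500. Binding signal is each hexamer's read frequency for a factor divided by its frequency for the tag-only sample.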

Experiment [2] deals with T2, ELK1 (Homo sapiens, UniProt P19419 1-428).
T2 sequence: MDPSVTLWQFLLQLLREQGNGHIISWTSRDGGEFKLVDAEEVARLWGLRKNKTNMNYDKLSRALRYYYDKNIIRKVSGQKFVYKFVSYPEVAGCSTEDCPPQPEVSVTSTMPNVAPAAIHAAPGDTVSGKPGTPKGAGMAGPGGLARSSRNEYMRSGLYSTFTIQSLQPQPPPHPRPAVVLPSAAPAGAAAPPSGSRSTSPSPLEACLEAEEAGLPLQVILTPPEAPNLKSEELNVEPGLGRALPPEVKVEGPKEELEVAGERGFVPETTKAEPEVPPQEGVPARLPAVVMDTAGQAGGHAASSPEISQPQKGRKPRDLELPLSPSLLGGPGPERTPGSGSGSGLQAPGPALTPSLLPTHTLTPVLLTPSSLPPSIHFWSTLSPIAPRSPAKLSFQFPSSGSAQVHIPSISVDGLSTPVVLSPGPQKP
The method, boiled down:
as §1

The target of experiment [3] is T3, GABPA (Homo sapiens, UniProt Q06546 1-454).
T3 sequence: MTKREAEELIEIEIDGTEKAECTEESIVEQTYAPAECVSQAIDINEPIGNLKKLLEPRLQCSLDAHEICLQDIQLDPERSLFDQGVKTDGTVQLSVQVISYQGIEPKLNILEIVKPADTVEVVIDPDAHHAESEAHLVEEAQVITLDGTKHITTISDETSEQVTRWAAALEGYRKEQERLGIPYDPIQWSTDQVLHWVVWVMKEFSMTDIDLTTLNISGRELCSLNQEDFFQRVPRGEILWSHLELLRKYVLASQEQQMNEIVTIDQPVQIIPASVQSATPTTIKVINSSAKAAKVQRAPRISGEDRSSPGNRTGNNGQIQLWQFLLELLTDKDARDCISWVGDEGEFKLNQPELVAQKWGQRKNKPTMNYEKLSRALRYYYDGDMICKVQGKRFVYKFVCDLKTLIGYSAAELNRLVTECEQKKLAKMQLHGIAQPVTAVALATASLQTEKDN
The gist of the method:
as §1

Experiment [4] has as its target T4, ERG (Homo sapiens, UniProt P11308 1-479).
T4 sequence: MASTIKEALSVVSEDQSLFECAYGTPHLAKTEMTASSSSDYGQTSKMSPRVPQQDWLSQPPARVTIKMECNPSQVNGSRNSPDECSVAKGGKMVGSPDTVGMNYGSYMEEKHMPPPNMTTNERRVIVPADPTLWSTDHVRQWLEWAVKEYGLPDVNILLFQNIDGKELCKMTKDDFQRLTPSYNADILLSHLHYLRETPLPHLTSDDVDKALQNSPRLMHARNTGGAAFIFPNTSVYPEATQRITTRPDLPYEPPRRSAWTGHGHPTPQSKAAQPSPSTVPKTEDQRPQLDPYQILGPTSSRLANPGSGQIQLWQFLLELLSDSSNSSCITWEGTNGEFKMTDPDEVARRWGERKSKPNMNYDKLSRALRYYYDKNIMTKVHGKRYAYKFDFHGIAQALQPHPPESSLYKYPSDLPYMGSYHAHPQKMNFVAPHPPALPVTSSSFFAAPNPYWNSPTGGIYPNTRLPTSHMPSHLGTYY
The gist of the method:
as §1

The target in experiment [5] is ELF1 (Homo sapiens, UniProt P32519 1-619). The gist of the method:
as §1

The target in experiment [6] is T5, EHF (Homo sapiens, UniProt Q9NZC4 1-300).
T5 sequence: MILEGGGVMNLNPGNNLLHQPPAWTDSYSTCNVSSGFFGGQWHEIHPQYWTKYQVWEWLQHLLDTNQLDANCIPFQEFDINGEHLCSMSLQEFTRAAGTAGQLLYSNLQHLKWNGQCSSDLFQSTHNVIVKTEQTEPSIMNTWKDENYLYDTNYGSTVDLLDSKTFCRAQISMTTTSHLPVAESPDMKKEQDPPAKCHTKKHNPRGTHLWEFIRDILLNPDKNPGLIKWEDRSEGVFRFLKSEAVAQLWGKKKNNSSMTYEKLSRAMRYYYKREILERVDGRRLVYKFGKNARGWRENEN
The gist of the method:
as §1

Experiment [7] has as its target SPI1 (Homo sapiens, UniProt P17947 1-270). The gist of the method: as §1
For experiment [8], the target named is SPIB (Homo sapiens, UniProt Q01892 1-262). The gist of the method:
as §1

Experiment [9] deals with T6, ELK3 (Homo sapiens, UniProt P41970 1-407).
T6 sequence: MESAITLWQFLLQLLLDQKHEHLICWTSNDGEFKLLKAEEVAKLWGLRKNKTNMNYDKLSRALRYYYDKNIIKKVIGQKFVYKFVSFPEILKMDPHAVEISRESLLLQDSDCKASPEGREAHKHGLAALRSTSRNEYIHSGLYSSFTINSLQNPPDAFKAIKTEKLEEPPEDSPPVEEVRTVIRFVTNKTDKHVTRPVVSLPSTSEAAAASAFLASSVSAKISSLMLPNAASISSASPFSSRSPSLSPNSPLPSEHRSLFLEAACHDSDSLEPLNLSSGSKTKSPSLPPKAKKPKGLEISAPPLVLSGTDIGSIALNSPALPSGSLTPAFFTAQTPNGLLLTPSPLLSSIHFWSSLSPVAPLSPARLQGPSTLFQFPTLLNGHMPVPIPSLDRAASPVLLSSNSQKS
The method, boiled down: as §1

Chain of SPIB (Q01892 whole entry): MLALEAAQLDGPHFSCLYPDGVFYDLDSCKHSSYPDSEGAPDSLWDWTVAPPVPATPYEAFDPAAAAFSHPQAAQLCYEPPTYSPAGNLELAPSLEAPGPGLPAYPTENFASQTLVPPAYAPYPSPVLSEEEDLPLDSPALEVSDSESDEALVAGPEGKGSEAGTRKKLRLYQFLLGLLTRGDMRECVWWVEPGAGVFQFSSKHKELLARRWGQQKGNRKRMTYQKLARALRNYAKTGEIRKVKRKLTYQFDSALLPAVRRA
Chain of ELF1 (P32519 whole entry): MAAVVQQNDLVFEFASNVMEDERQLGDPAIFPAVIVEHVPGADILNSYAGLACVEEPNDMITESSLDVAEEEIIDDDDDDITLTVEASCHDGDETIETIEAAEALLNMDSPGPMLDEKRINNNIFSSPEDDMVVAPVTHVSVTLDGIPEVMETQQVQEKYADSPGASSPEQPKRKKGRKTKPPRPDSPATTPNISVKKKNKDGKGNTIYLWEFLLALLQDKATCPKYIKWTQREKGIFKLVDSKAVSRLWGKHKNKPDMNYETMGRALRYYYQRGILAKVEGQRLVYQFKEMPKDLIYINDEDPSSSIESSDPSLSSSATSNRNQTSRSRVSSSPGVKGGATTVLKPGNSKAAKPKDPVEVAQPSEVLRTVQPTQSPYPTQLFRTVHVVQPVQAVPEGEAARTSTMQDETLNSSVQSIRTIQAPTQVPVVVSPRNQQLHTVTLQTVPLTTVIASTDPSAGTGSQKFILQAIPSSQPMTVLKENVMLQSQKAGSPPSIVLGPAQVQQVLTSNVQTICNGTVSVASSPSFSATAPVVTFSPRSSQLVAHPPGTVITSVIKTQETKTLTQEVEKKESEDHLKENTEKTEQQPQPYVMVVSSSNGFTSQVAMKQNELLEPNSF

Regarding ACCTAC, the binding signal was 1.22 fold enrichment (6-mer frequency, TF over GST control) in experiment [1]; 1.2 fold enrichment (6-mer frequency, TF over GST control) in [2]; 1.21 fold enrichment (6-mer frequency, TF over GST control) in experiment [3]; 1.1 fold enrichment (6-mer frequency, TF over GST control) in experiment [4]; 1.27 fold enrichment (6-mer frequency, TF over GST control) in [5]; 1.21 fold enrichment (6-mer frequency, TF over GST control) in [6]. Also, the binding signal in [7] is 1.18 fold enrichment (6-mer frequency, TF over GST control); in [8], 1.23 fold enrichment (6-mer frequency, TF over GST control); in [9] it was 1.13 fold enrichment (6-mer frequency, TF over GST control).

As to CTAATC, the binding signal in experiment [1] was 1.32 fold enrichment (6-mer frequency, TF over GST control); in experiment [2], 1.39 fold enrichment (6-mer frequency, TF over GST control); in experiment [3] it was 1.34 fold enrichment (6-mer frequency, TF over GST control); in experiment [4], 1.32 fold enrichment (6-mer frequency, TF over GST control); in experiment [5], 1.32 fold enrichment (6-mer frequency, TF over GST control); in experiment [6], 1.35 fold enrichment (6-mer frequency, TF over GST control). Besides, the binding signal was 1.26 fold enrichment (6-mer frequency, TF over GST control) in [7]; 1.45 fold enrichment (6-mer frequency, TF over GST control) in experiment [8]; 1.44 fold enrichment (6-mer frequency, TF over GST control) in experiment [9].

TAATAA: the binding signal is 1.17 fold enrichment (6-mer frequency, TF over GST control) in experiment [1]; 1.19 fold enrichment (6-mer frequency, TF over GST control) in experiment [2]; 1.21 fold enrichment (6-mer frequency, TF over GST control) in experiment [3]; 1.22 fold enrichment (6-mer frequency, TF over GST control) in experiment [4]; 1.16 fold enrichment (6-mer frequency, TF over GST control) in [5]; 1.24 fold enrichment (6-mer frequency, TF over GST control) in [6]. The binding signal in [7] was 1.09 fold enrichment (6-mer frequency, TF over GST control); in [8], 1.27 fold enrichment (6-mer frequency, TF over GST control); in [9], 1.05 fold enrichment (6-mer frequency, TF over GST control).

As to TCCTTC, the binding signal in experiment [1] is 2.2 fold enrichment (6-mer frequency, TF over GST control); in [2], 2 fold enrichment (6-mer frequency, TF over GST control); in experiment [3], 2.01 fold enrichment (6-mer frequency, TF over GST control); in [4] it was 2.44 fold enrichment (6-mer frequency, TF over GST control); in experiment [5], 2.05 fold enrichment (6-mer frequency, TF over GST control); in [6] it was 2 fold enrichment (6-mer frequency, TF over GST control). Moreover, the binding signal is 2.15 fold enrichment (6-mer frequency, TF over GST control) in experiment [7]; 2.16 fold enrichment (6-mer frequency, TF over GST control) in experiment [8]; 2.3 fold enrichment (6-mer frequency, TF over GST control) in [9].

Regarding GTATTA, the binding signal in [1] was 1.17 fold enrichment (6-mer frequency, TF over GST control); in experiment [2], 1.2 fold enrichment (6-mer frequency, TF over GST control); in experiment [3], 1.07 fold enrichment (6-mer frequency, TF over GST control); in [4], 1.12 fold enrichment (6-mer frequency, TF over GST control); in experiment [5], 1.11 fold enrichment (6-mer frequency, TF over GST control); in experiment [6] it was 1.03 fold enrichment (6-mer frequency, TF over GST control). Besides, the binding signal was 1.04 fold enrichment (6-mer frequency, TF over GST control) in experiment [7]; 1.07 fold enrichment (6-mer frequency, TF over GST control) in experiment [8]; 1.06 fold enrichment (6-mer frequency, TF over GST control) in experiment [9].

As for AAAATC, the binding signal in [1] is 1.16 fold enrichment (6-mer frequency, TF over GST control); in experiment [2], 1.11 fold enrichment (6-mer frequency, TF over GST control); in experiment [3], 1.22 fold enrichment (6-mer frequency, TF over GST control); in experiment [4], 1.18 fold enrichment (6-mer frequency, TF over GST control); in experiment [5] it was 1.15 fold enrichment (6-mer frequency, TF over GST control); in experiment [6] it was 1.2 fold enrichment (6-mer frequency, TF over GST control). The binding signal was 1.14 fold enrichment (6-mer frequency, TF over GST control) in [7]; 1.17 fold enrichment (6-mer frequency, TF over GST control) in experiment [8]; 1.1 fold enrichment (6-mer frequency, TF over GST control) in [9].

Take TAAACG: the binding signal in experiment [1] is 1.17 fold enrichment (6-mer frequency, TF over GST control); in [2], 1.09 fold enrichment (6-mer frequency, TF over GST control); in [3], 1.15 fold enrichment (6-mer frequency, TF over GST control); in experiment [4], 1.09 fold enrichment (6-mer frequency, TF over GST control); in experiment [5], 1.11 fold enrichment (6-mer frequency, TF over GST control); in experiment [6], 1.17 fold enrichment (6-mer frequency, TF over GST control). Besides, the binding signal in [7] is 1.13 fold enrichment (6-mer frequency, TF over GST control); in experiment [8], 1.19 fold enrichment (6-mer frequency, TF over GST control); in [9], 1.13 fold enrichment (6-mer frequency, TF over GST control).
